Bioassay records (PubChem)
Sampled rows, rich in hits. Any-hit rate of the full collection: about 9.2%.
USP17 block – inhibitors of human USP17 deubiquitinase | Ubiquitin carboxyl-terminal hydrolase 17-like protein 5 (Homo sapiens), A8MUK1 | purified USP17, Ub-rhodamine cleavage fluorescence, 3 h | 47,000 compounds, 6.5% hits | inhibition, % at 50 µM
OTUD3 inh – inhibitors of human OTUD3 deubiquitinase. inhibition, % at 25 µM. purified OTUD3, Ub-rhodamine fluorescence, 2 h. AID 1645858, 2021. 47,000 compounds, 0.7% hits
UCHL1 inh – inhibitors of human UCHL1 deubiquitinase; Ubiquitin carboxyl-terminal hydrolase isozyme L1 (Homo sapiens), P09936; purified UCHL1, Ub-rhodamine cleavage fluorescence; inhibition, % at 20 µM; 47,000 compounds, 0.2% hits; AID 1645859, 2021
USP7 inh – inhibitors of human USP7 deubiquitinase. purified USP7, Ub-rhodamine cleavage fluorescence. 47,000 compounds, 0.3% hits. Ubiquitin carboxyl-terminal hydrolase 7 (Homo sapiens), Q93009. inhibition, % at 20 µM
USP8 block – inhibitors of human USP8 deubiquitinase | Ubiquitin carboxyl-terminal hydrolase 8 (Homo sapiens), P40818 | purified USP8, Ub-rhodamine cleavage fluorescence, 30 min | inhibition, % at 20 µM | 47,000 compounds, 4.2% hits | AID 1645853, 2021
USP10 inh – inhibitors of human USP10 deubiquitinase | purified USP10, Ub-rhodamine fluorescence, 60 min | inhibition, % at 20 µM | 47,000 compounds, 1.1% hits | AID 1645856, 2021
Target sequence (Q14694 whole entry, looked up): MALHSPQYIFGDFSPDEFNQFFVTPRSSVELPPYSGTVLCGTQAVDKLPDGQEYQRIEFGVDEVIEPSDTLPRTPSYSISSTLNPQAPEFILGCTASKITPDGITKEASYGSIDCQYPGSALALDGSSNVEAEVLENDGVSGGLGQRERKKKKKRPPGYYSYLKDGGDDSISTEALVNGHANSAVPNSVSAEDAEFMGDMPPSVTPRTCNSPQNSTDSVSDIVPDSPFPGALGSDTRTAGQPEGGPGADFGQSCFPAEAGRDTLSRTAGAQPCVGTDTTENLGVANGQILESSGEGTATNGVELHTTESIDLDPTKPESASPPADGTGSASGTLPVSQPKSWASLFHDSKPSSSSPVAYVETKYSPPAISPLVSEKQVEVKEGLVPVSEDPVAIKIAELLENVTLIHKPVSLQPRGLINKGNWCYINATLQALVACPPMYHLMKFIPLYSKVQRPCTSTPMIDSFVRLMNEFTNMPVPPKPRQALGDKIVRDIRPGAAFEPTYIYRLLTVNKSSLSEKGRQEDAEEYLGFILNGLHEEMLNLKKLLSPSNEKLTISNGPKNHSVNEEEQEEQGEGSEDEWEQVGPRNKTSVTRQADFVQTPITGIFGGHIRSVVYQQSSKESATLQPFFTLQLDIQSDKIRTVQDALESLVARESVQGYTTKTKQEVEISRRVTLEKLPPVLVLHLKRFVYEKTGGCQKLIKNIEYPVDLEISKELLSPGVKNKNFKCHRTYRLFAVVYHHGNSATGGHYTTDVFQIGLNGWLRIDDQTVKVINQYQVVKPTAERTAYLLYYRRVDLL
Hits are given with their value; - = inactive; . = no result shown. No stated cut-off is given here; in the data, active means inhibition above about 30%; inactive means the rest.

SMILES	USP17 block	OTUD3 inh	UCHL1 inh	USP7 inh	USP8 block	USP10 inh
COc1cccc(NC(=O)c2ccccc2NC(=O)Cc2ccccc2OC)c1	-	-	-	-	-	-
COC(=O)c1ccccc1NC(=O)CSc1ncnc2c1oc1ccccc12	-	-	-	-	-	-
COc1cccc(CC(=O)N[C@@H](C)c2nc3cc(-c4ccc(F)cc4)ncn3n2)c1	-	-	-	-	-	-
Cc1cccc(NC(=O)CC2Nc3ccccc3OC2=O)c1 (configuration not stated)	41	-	-	-	-	-
O=C(Nc1ccc2nc3n(c(=O)c2c1)CCCC3)Nc1ccc(F)cc1F	-	-	-	-	-	-
O=C(/C=C/c1cccc([N+](=O)[O-])c1)N1CCc2ccccc21	-	-	-	-	84.2	-
CCOC(=O)c1ccc(NC(=O)CSc2nnc(CNC(=O)c3cccs3)o2)cc1	49.7	-	-	-	-	-
CCn1c(=O)c2cc(OC)c(OC)cc2n(CC(=O)c2ccc(OC)c(OC)c2)c1=O	-	-	-	-	-	-
COc1ccc(C2/C(=C(\O)c3ccccc3)C(=O)C(=O)N2c2cccc(C(F)(F)F)c2)cc1 (configuration not stated)	.	-	-	-	-	30.5
O=[N+]([O-])c1ccc2nc3c(c(-c4ccccc4)c2c1)CNCC3	48.4	-	-	-	82.4	-
Cc1nn2c(CNC(=O)Cc3ccc(F)cc3)c(C)nc2s1	-	-	-	-	-	-
C[C@]12C(=O)N(c3ccc(C(=O)NCc4ccc(F)cc4)cc3)C(=O)N1CCc1c2[nH]c2ccccc12	34.6	-	-	-	-	-
c1coc(-c2nc3ccccc3c3nnc(SCc4ccc5nonc5c4)n23)c1	-	-	-	-	-	-
C#CCN1C(=O)C2(CC(=O)Nc3c2cnn3-c2ccccc2)c2cccc(C)c21 (configuration not stated)	.	-	-	-	-	-
O=c1cc(Cc2ccccc2)nc2c(-c3ccccc3)c(COc3ccccc3)[nH]n12	-	-	-	52	-	62
COc1ccccc1NC(=O)C1=C(C)Nc2nc(-c3ccc(N(C)C)cc3)nn2C1c1ccncc1 (configuration not stated)	40.3	-	-	-	-	-
COc1ccccc1C(=O)NCc1ccc(-n2ccnc2)cc1	-	-	-	-	-	-
Cc1ccc(NC(=O)CSc2nc3ncccc3[nH]2)c(C)c1	-	-	-	-	-	-
COc1ccc(-c2ocnc2C(=O)Nc2ccccc2F)cc1OC	76	37	-	-	-	-
CC(C)=CCC/C(C)=C/C[C@]1(O)C(=O)c2cc(O)cc(O)c2C(=O)[C@@]1(Cl)CC=C(C)C	50	-	-	-	-	-
COc1cccc(-c2cc(C(F)(F)F)nc(-n3cc([N+](=O)[O-])c(OC)n3)n2)c1	-	-	-	-	-	-
Cc1ccc(C2/C(=C(\O)c3ccc(F)cc3)C(=O)C(=O)N2c2nc3ccc(F)cc3s2)cc1 (configuration not stated)	.	-	-	-	-	-
CCOc1ccc(N2Cc3ccc(C(=O)O)cc3C2=O)cc1	-	-	-	-	-	-
O=C(C1=CSCCO1)N1CCc2ccccc2C1	-	-	-	-	-	-
O=c1[nH]c(=O)c2c(-c3cccc4ccccc34)ccnc2[nH]1	-	-	-	-	-	-
SMILES	USP17 block	OTUD3 inh	UCHL1 inh	USP7 inh	USP8 block	USP10 inh
CC1(C)CC(=O)c2cnc3c(C(=O)NC4CCCCCC4)cnn3c2C1	-	-	-	-	-	-
CC(C)Cc1ccc(-c2cc(-c3ccc(C(F)(F)F)cc3)c(C#N)c(=O)[nH]2)cc1	-	-	-	35.1	-	63.6
O=S(=O)(N1CCCCC1)N1CCC2(CC1)CC2c1nc(-c2cccnc2)no1 (configuration not stated)	-	-	-	-	-	-
O=C(c1cncs1)N1C[C@H]2CC(Oc3ccccc3)C[C@H]2C1 (some centres not stated)	.	-	-	-	-	-
CN(Cc1cc(C[C@@H]2C[C@H](N)C2(C)C)no1)c1ccccc1	-	-	-	-	-	-
CCOC(=O)c1cc2c(ccn2C)n1CC(=O)N(Cc1ccc(Cl)cc1)c1ccccc1	42.9	-	-	-	56.7	-
COc1ccc(-n2nc3c(c2NC(=O)/C=C\c2ccccc2)CS(=O)(=O)C3)cc1	-	-	-	-	-	-
OCC(CNc1ncnc2scc(-c3ccc(F)cc3)c12)Cc1ccco1 (configuration not stated)	-	-	-	-	-	-
O=C(Nc1ccc(F)cc1)Nc1ccc2ccccc2n1	-	-	-	-	51	-
CCN(c1ccccc1)S(=O)(=O)c1ccc(C(=O)Nc2nc3ccc(F)cc3s2)cc1	54.9	-	-	-	-	-
CCN(CC)CCCNc1ncnc2c1sc1nc(N3CCOCC3)c3c(c12)CCC3	-	-	-	-	-	-
COc1ccc(C2C(C(=O)Nc3ccccc3OC)=C(C)Nc3nnnn32)cc1Br (configuration not stated)	74.4	-	-	-	-	-
O=C(Oc1cccc(NC2=NS(=O)(=O)c3ccccc32)c1)c1ccc(S(=O)(=O)N2CCCCC2)cc1	52	-	-	-	-	-
O=C(Cn1cnc2cc3c(cc21)OCCCO3)N1CCCc2ccccc21	-	-	-	-	36.9	-
Cn1c(=O)c(C(=O)Nc2ccc(Br)cc2F)nc2ccccc21	46	-	-	-	-	-
CCC(C)c1ccc(-c2csc(Cn3c(CN4CCN(C)CC4)nc4ccccc4c3=O)n2)cc1 (configuration not stated)	58	-	-	-	-	-
O=C(Nc1ccc(OCc2ccccc2)cc1)NC1Cc2ccccc2C1	-	-	-	-	-	-
CCOC(=O)c1cc2c(ccn2C)n1Cc1ccc(C#N)cc1	-	-	-	-	70.5	-
CC(=O)c1ccc(S(=O)(=O)NC2CCN(c3ccccc3)C2=O)cc1 (configuration not stated)	-	-	-	-	-	-
COc1ccccc1NC(=O)Cn1cc(C(=O)c2ccc(C)cc2)c(=O)c2ccccc21	62.2	-	-	-	-	-
CCC(=O)N1CCc2ccccc2C1C(=O)NCc1ccc2c(c1)OCO2 (configuration not stated)	-	-	-	-	-	-
CCOC(=O)c1[nH]c2c(c1Cc1ccccc1OC)C(=O)CC(C)(C)C2	36.5	-	-	-	-	-
COc1ccc(Cl)cc1NC(=O)Cn1c(=O)n(CCC(=O)NC2CCCC2)c(=O)c2ccccc21	-	-	-	-	-	42.9
O=C(CSc1nc2ccncc2[nH]1)Nc1ccc(Br)cc1F	61	-	-	-	35	-
